Mdm2-MdmX inh: disrupts the human Mdm2-MdmX interaction; O15151+Q00987; SaOS-2 split-luciferase Mdm2/MdmX complementation, luminescence; inhibition, % at 8 µM; 3% of 330,000 active;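 active means inhibition of at least 50% at 8 µM in the primary screen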
Target sequence (O15151 whole entry, looked up): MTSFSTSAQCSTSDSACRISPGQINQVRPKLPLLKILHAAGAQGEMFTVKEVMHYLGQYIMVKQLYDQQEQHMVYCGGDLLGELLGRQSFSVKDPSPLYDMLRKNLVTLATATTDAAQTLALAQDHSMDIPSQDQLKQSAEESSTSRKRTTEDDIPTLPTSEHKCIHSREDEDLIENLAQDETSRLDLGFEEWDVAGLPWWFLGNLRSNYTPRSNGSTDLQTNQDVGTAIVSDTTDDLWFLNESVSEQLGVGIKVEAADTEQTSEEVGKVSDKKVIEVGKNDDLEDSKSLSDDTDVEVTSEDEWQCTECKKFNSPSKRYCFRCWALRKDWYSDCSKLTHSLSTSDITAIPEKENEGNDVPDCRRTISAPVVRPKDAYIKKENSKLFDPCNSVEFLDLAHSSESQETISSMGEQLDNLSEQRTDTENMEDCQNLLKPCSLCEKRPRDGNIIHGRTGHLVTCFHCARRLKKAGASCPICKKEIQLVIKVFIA
Target sequence (Q00987 whole entry, looked up): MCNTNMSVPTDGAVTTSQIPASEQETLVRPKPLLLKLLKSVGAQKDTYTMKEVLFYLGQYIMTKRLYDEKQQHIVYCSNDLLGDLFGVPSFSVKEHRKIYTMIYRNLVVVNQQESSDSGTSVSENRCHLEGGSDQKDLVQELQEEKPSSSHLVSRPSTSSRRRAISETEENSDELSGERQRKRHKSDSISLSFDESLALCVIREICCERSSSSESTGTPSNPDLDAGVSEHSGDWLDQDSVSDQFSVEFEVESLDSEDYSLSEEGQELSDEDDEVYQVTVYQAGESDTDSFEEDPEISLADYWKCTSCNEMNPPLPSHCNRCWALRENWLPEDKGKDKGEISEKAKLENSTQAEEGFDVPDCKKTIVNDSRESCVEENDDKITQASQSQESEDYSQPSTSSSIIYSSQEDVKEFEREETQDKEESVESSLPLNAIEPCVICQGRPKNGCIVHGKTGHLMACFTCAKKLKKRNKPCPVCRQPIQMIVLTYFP
697 NFkB inh: inhibitors of the PMA/ionomycin-induced NF-kB reporter in 697 B cells. 697 B-cell NF-kB luciferase reporter, 16 h. inhibition, % at 4 µM. 0.33% of 330,000 active. AID 435022; in the data active means inhibition above about 35%
Jurkat NFkB inh: inhibitors of the PMA/ionomycin-induced NF-kB reporter in Jurkat cells. PMA/ionomycin-induced NF-kB luciferase reporter, luminescence. inhibition, % at 4 µM. 0.53% of 330,000 active; in the data active means inhibition above about 50%
Gli-Sufu block: antagonists of Gli-Sufu signaling; Sufu-KO-LIGHT fibroblasts, Gli luciferase reporter luminescence; inhibition, % at 5 µM; 0.74% of 340,000 active; AID 588413;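 active means inhibition above about 55%, limit read from the data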;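 further: 0% = DMSO-treated cells and 100% = wells with medium but no cells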
Shn3 3UTR inh: inhibitors of Schnurri-3 3'UTR reporter in osteoblasts. AID 588674. inhibition, % at 12.5 µM. Clone20 osteoblast Shn3 3'UTR firefly luciferase, 24 h. 0.52% of 360,000 active;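 active means mean inhibition of at least 75% with every replicate also reaching 75%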;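 further: 0% = median of neutral control wells and 100% = pilot-screen positive control compound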
Mdm2 MdmX conf: confirmation of human Mdm2/MdmX interaction inhibitors | shares compounds with Mdm2-MdmX inh | Mdm2-MdmX binding, luminescent assay | inhibition, % at 8 µM | 55% of 10,000 active; in the data active means inhibition above about 40%
FLuc counter: counter-screen for Mdm2/MdmX inhibitors: full-length luciferase; shares compounds with Mdm2-MdmX inh; SaOS-2 full-length luciferase counterscreen, luminescence; inhibition, % at 8 µM; 77% of 6,200 active; AID 504607;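 active means mean inhibition at 8 µM reaching about 37%, which flags the compound as non-specific, limit read from the data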;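 further: p53-null SaOS-2 cells with luciferase driven by a doxycycline-inducible promoter; compound on cells about two nights before reading with doxycycline added after day one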
Starred values were filed as active, the others as inactive; ? = inconclusive; . = no result shown. Rows were chosen to be rich in hits. Some 3.8% of all compounds tested hit in one or more screens of this group.

SMILES	Mdm2-MdmX inh	697 NFkB inh	Jurkat NFkB inh	Gli-Sufu block	Shn3 3UTR inh	Mdm2 MdmX conf	FLuc counter
CCN(CC)C(=O)CCSc1nnc(-c2ccco2)o1	-20	-1	-2	-5	-1	.	.
O=C(Cn1ncc(Cl)c(Cl)c1=O)NC(=O)NC1CCCCC1	100*	-27	13	13	74	97*	50*
CN1CC(=O)N2C(c3ccc(Cl)cc3)c3[nH]c4ccccc4c3C[C@H]2C1=O (some centres undefined)	52*	21	-11	10	42	14	.
COc1ccc2ncn(-c3ccccc3)c2c1	63*	-9	-13	-19	6	50*	42*
COc1ccc(-n2c(O)c(/C=N/NS(=O)(=O)c3ccc(C)cc3)c3ccccc3c2=O)cc1OC	22	-10	-13	0	-1	.	.
COc1ccc(C(=O)COC(=O)c2sccc2C)cc1OC	13	13	-21	-41	-99	.	.
CCOC(=O)[C@H]1[C@H]2COc3ccc(C)cc3[C@@H]2N2C(=O)c3cc(F)ccc3NC(=O)[C@@]12C	23	19	10	3	-57	.	.
C/C(=N/NC(=O)c1cccs1)c1c(C)[nH]n(-c2nc3ccccc3s2)c1=O	3	-79	-23	24	-33	.	.
Cc1ccc(S(=O)(=O)N[C@H](C(=O)OCC(=O)NC(=O)C2CCCCC2)C(C)C)cc1	-13	-19	-9	4	2	.	.
COc1ccc(CCC(=O)Nc2nnc(C(F)(F)F)s2)cc1	16	11	11	4	-9	.	.
O=c1cc(N/N=C/c2ccccc2)[nH]c(=O)[nH]1	70*	-20	-23	-6	74	21	.
Cc1ccc(-c2oc3ccccc3c(=O)c2O)cc1	84*	1	-36	-5	16	51*	25
CC1CC(C)CN(C(=O)CCC(=O)Nc2nnc(C3CCCCC3)s2)C1 (centres undefined)	6	-26	9	11	3	.	.
Cc1cccc(N2CCN(C(=O)C3CCN(c4ncnc5c4nc4n5CCCCC4)CC3)CC2C)c1 (centres undefined)	60*	-39	11	-17	75	50*	61*
COC(=O)c1ccc(NC(=O)Cn2c(-c3nonc3N)nc3ccccc32)cc1	23	18	7	-8	7	.	.
CS(=O)(=O)Nc1ccccc1-c1ccc2nccn2c1	.	.	.	.	-8	.	.
CC(=O)Nc1nnc(SCC(=O)Nc2ccc(N3CCOCC3)c(Cl)c2)s1	59*	-16	-10	6	-5	1	.
CCNc1nc(NC(C)C)nc(Oc2ccc(OCCOc3ccccc3)nn2)n1	51*	32	-5	43	14	11	.
COc1ccc(CCn2c(C)cc(C(=O)CSc3nnnn3-c3ccccc3)c2C)cc1OC	59*	22	5	15	79	7	.
Cc1cc(C)nc(NC(=NCCc2c[nH]c3ccccc23)NC(=O)Nc2ccc(Cl)c(Cl)c2)n1	34	20	-3	20	25	.	.
CCN(C[C@H]1N[C@@](Cc2ccccc2)(C(=O)OC)[C@H]2C(=O)N(Cc3ccccc3)C(=O)[C@@H]12)C(=O)Nc1ccc(C)cc1	54*	15	8	3	-2	51*	74*
COC(=O)C1=C(N)Oc2cc(N(C)C)ccc2C1c1ccccc1OC (centres undefined)	61*	-101	37	12	13	40*	42*
CN(C)CCCN(C(=O)c1cc(-c2cccs2)nc2ccccc12)c1nc2ccc(F)cc2s1	100*	14	18	3	8	57*	68*
COc1ccc(S(=O)(=O)N2CCN(C(=O)/C=C/c3ccco3)CC2)cc1	14	16	2	-15	-26	.	.
COc1ccc(-c2cc(=O)n(-c3nc4ccccc4[nH]3)[nH]2)cc1	93*	-2	7	-21	15	13	.
SMILES	Mdm2-MdmX inh	697 NFkB inh	Jurkat NFkB inh	Gli-Sufu block	Shn3 3UTR inh	Mdm2 MdmX conf	FLuc counter
c1ccc(-c2nnc(-c3ccccc3)o2)cc1	-37	-131	-114	-73	-38	.	.
O=C1CCC/C=C/C[C@H](CC(=O)N(CCO)Cc2ccccc2)C(=O)N[C@@H](Cc2ccccc2)CO1	-14	0	-2	26	-8	.	.
CC(C)CCNC(=O)C1CCN(S(=O)(=O)c2ccc3c(c2)CC(C)N3C(=O)C2CC2)CC1 (centres undefined)	23	24	14	8	58	.	.
Cc1cc(C(=O)CCl)c(C)n1CCc1ccc(Cl)cc1	93*	5	14	9	41	69*	31
c1ccc(-c2nc(N3CCCCCC3)c3ccccc3n2)nc1	84*	-10	8	27	80	86*	21
O=C(O)c1ccc(O)c2ncccc12	.	.	.	.	-11	.	.
COc1c(C(=O)Nc2ccccc2N2CCOCC2)cc2ccccc2c1Br	50*	8	3	5	18	14	.
Cc1cc(NC(=O)/C=C/C(=O)N(CC(=O)NC2CCCC2)c2cccc3ccccc23)no1	53*	21	-2	1	10	32	.
C/C(=N\NC(=O)c1ccc(Cl)cc1)c1ccc2[nH]ccc2c1	-10	-2	-15	-4	-9	.	.
Cc1ccc(N(C(=O)Cn2nnc(-c3ccc(C)o3)n2)C(C(=O)NC2CCCC2)c2ccncc2)cc1 (centres undefined)	55*	17	4	-20	-1	21	.
CCN(CC)Cc1cc2[nH]c3c4ccc(Cl)cc4ncc3c2cc1OC	54*	5	32	4	4	24	.
CCCOC(=O)C[N+](C)(C)CCOC1CC2CCC1(C)C2(C)C (centres undefined)	-12	-15	-7	42	34	.	.
CC(C)(C)CNC(=O)c1cccc2c1C(=O)c1ccc(-c3cc4ccccc4o3)cc1S2(=O)=O	14	-4	8	-6	-8	.	.
Cc1ccn2c(Nc3ccccc3C)c(-c3ccccn3)nc2c1	85*	4	3	3	?	52*	32
O=C(NCc1cc(Cl)cc(Cl)c1)c1csc(COCCO)n1	.	.	.	.	9	.	.
Cc1cccc(N=C2CCCC2C(=O)Nc2cccc(C)c2C)c1C (centres undefined)	.	.	.	9	18	.	.
CN(Cc1ccccc1F)c1cc2c(c3c1ccn3C)C1CCC2C1 (centres undefined)	.	.	.	.	-3	.	.
Cc1ccc(-c2cc(C(F)F)n3ncc(C(=O)Nc4ccc(S(=O)(=O)Nc5ccccc5C)cc4)c3n2)cc1	54*	-20	8	12	6	23	.
CC(C(=O)NCc1ccccc1)N1CCN(c2ccc(F)cc2)CC1 (centres undefined)	-30	8	9	2	-25	.	.
O=C(CC1C[C@H](C(=O)N2CCOCC2)[C@@]2(CCC3CCCC3)c3[nH]c4ccccc4c3CCN2C1=O)NCCC1=CCCCC1 (some centres undefined)	60*	4	7	1	-12	-16	.
COc1ccc(-c2nc(-c3ccc(NC(=O)c4ccncc4)cc3)no2)cc1OC	70*	-39	41	16	90*	82*	81*
C=CCC[C@H](Cc1ccc(F)cc1)C(=O)OC[C@H](Cc1c[nH]c2ccccc12)NC(=O)[C@@H](CC=C)CC(=O)N(CCO)Cc1ccccc1	87*	1	-1	2	53	20	.

Screens: PubChem, several laboratories
